TDP1 cell CPT = qHTS for Inhibitors of human tyrosyl-DNA phosphodiesterase 1 (TDP1): qHTS in cells in presence of CPT; AID 686979, 2013; chicken DT40 Tdp1-/-;hTDP1 cells + 20 nM CPT, ATP luminescence, 48 h; 420,000 compounds, 12% hits; Potency, µM (series often up to 46.2 µM), hits mostly inhibitors; note: nearly all actives have a fitted effect of over 55% in size
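Chicken DT40 Tdp1-/- cells complemented with human TDP1, 400 cells/well, exposed to compounds plus 20 nM camptothecin for at least 48 h at 37 C; viability read as ATP content by CellTiter-Glo luminescence.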
HT1080 IDH1KD tx = qHTS for induction of synthetic lethality in tumor cells producing 2HG: qHTS for the HT-1080-IDH1KD cell line; HT-1080 IDH1 knockdown viability, ATP luminescence, 48 h; Potency, µM (doses to about 46.1 µM), actives largely listed as cytotoxic; 360,000 compounds, 2% hits; AID 686971, 2013
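CellTiter-Glo luminescence after 48 h compound exposure at 37 degrees C of IDH1-knockdown HT-1080 cells in 5% FBS RPMI. %Activity scaled between DMSO wells and cell-free media wells, with curves fitted and assigned curve classes.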
TDP1 cell noCPT = qHTS for Inhibitors of human tyrosyl-DNA phosphodiesterase 1 (TDP1): qHTS in cells in absence of CPT; DT40 Tdp1-/- hTDP1 cells, no CPT, ATP luminescence, 48 h; AID 686978, 2013; Potency, µM (titrated, usually from 46.2 µM), most hits filed as inhibitors; 420,000 compounds, 15% hits; note: nearly all actives have a fitted effect of over 55% in size
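Chicken DT40 Tdp1-/- cells complemented with human TDP1, screened without camptothecin (DMSO vehicle only), 400 cells/well. Compounds pin-transferred, cells incubated at 37 °C for at least 48 hr. Growth read as ATP-dependent luminescence (CellTiter-Glo, 30 min at RT).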
HepG2 tox = qHTS for Inhibitors of TGF-b: Cytotox Counterscreen; HepG2 CAGA-GFP viability, ATP luminescence, 18 h; Potency, µM (doses to about 46.1 µM), most hits filed as cytotoxic; 410,000 compounds, 0.76% hits; AID 588856, 2011
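CellTiter-Glo luminescence gave cytotoxicity after 18 hours at 37 degrees C. The cells were HepG2 CAGA-GFP in 1% FBS DMEM, stimulated with 500 pg/mL TGF-beta after compound addition. %Activity was normalised to no-cell wells (complete cell-killing) and DMSO (no toxicity), and curves were fitted and classified.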
HT1080NT lethal = qHTS for induction of synthetic lethality in tumor cells producing 2HG: qHTS for the HT-1080-NT fibrosarcoma cell line; 360,000 compounds, 1.6% hits; Potency, µM (series often up to 46.1 µM), usual class: cytotoxic; AID 686970, 2013; HT-1080-NT fibrosarcoma viability, CellTiter-Glo ATP luminescence, 48 h;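 note: NT is the 2HG producing partner of a matched IDH1 knockdown line; nearly all actives have a fitted effect of over 55% in size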
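Toxicity toward the 2HG-producing NT line was scored as %Activity, normalised to DMSO and no-cell wells, from CellTiter-Glo luminescence after 48 hours' treatment.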
TGFb SMAD3 inh = qHTS for Inhibitors of TGF-b | HepG2 CAGA-GFP TGF-b/SMAD3 reporter, GFP fluorescence, 18 h; TGF-beta stimulated, 500 pg/mL final | Potency, µM (top dose mostly 46.1 µM), usual class: inhibitors | 410,000 compounds, 1.2% hits | AID 588855, 2011; note: nearly all actives have a fitted effect of over 65% in size
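HEPG2 CAGA-GFP cells (1000/well, DMEM with 1% FBS) were pre-incubated 2 h at 37 degrees C, given compound by pin tool, then stimulated with TGF-beta at 500 pg/mL final for 18 h before per-cell GFP fluorescence imaging.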
Large screens that a line does not name were inactive. Most compounds without a hit are left out; they make up all but 17% or so of the library. Calls come from the whole dose curve; as a rule, active = well fitted curve in the direction sought with a large enough effect; inconclusive = small, poorly fitted or top-dose-only effect, or another doubt; inactive = no such curve, though single readings can be large; an effect the other way counts as inactive or inconclusive.

CC1CN(C(=O)Nc2ccc3snnc3c2)c2ccccc21 (centres undefined)	TDP1 cell CPT inconclusive, TDP1 cell noCPT inconclusive
COc1cccc(C2Nc3c(F)cc(Br)cc3C3C=CCC32)c1OC (centres undefined)	TDP1 cell CPT 16µM, TDP1 cell noCPT 18µM
COC(=O)c1cccc(NC(=S)Nc2ccccc2Cl)c1	none
COC(=O)c1ccc(CN2C(=O)C(C)N(C(=O)c3c(F)cccc3F)c3ccccc32)cc1 (centres undefined)	TDP1 cell CPT 15µM, TDP1 cell noCPT 8.2µM
CCn1nnnc1SCC(=O)NC1CCCC1	none
CCOC(=O)C1(CCCc2ccccc2)CCN(C(=O)c2cc(C)nn2CC)CC1	TDP1 cell CPT 18µM, TDP1 cell noCPT 9.2µM, HT1080NT lethal inconclusive, TGFb SMAD3 inh inconclusive
CC(=O)C1=CCC(c2ccccc2)N(S(=O)(=O)c2ccc(Cl)cc2)C1 (centres undefined)	TDP1 cell CPT inconclusive, HT1080 IDH1KD tx inconclusive, TDP1 cell noCPT 14.6µM, HT1080NT lethal inconclusive, TGFb SMAD3 inh inconclusive
COc1ccc(N2CCN(C(=O)c3c4c(nc5ccccc35)C(=O)N(C3CCCCC3)C4)CC2)cc1	TDP1 cell CPT 15µM, TDP1 cell noCPT 16µM, TGFb SMAD3 inh inconclusive (no result: HT1080 IDH1KD tx, HT1080NT lethal)
COc1ccc(N2CCN(C(CNC(=O)c3ccc4c(c3)OCO4)c3cccnc3)CC2)cc1 (centres undefined)	TDP1 cell noCPT inconclusive
CC(=O)c1ccccc1C(=O)N1CCCC(C(=O)c2ccc(C(F)(F)F)cc2)C1 (centres undefined)	TDP1 cell CPT 23.1µM, TDP1 cell noCPT 23.1µM, TGFb SMAD3 inh inconclusive
Cc1ccc(S(=O)c2ccc(NC(=O)C3CC3)cc2C#N)cc1 (centres undefined)	TDP1 cell CPT 18µM, TDP1 cell noCPT 23µM
NC(=O)c1nsc(C(=O)N(c2cccc(F)c2)C(C(=O)NC2CCCC2)c2ccc(O)cc2)c1N (centres undefined)	none
CCOC(=O)c1ccc(N2C(=O)c3n[nH]c(C)c3C2c2cccc(Br)c2)cc1 (centres undefined)	TDP1 cell CPT inconclusive, TDP1 cell noCPT inconclusive, TGFb SMAD3 inh inconclusive (no result: HT1080 IDH1KD tx, HT1080NT lethal)
CC(=NNC(=O)c1ccncc1)c1cccc(Br)c1	none
CN1CC=C2C(C#N)=C(N)C(C#N)(C#N)[C@H](c3cccs3)[C@H]2C1	TDP1 cell CPT inconclusive, TDP1 cell noCPT 15µM
CCOc1ccc(Cl)cc1C1=CC(=O)C[C@H](c2ccc(OC)cc2)C1	TDP1 cell CPT 2.91µM, HT1080 IDH1KD tx 4.11µM, TDP1 cell noCPT 4.11µM, HT1080NT lethal 2.06µM, TGFb SMAD3 inh inconclusive
CN1C(=O)NC(c2cccc([N+](=O)[O-])c2)C2=C1CCCC2=O (centres undefined)	none
CC1CCCCN1C(=O)c1ccc(NC(=O)c2ccccc2Cl)cc1 (centres undefined)	none
CCOC(=O)C1=C(CSc2nc(C)cc(C)c2C#N)OC(N)=C(C#N)C1c1cccs1 (centres undefined)	TDP1 cell CPT inconclusive
Cc1ccc(NC(=O)c2ccc3nc(N4CCOCC4)sc3c2)c(Cl)c1	TDP1 cell noCPT inconclusive
